# Source: PubChem (National Center for Advancing Translational Sciences (NCATS))
# HTT-AS act = HTT-AS promoter activation. HEK293 HTT-AS promoter firefly luciferase reporter, 24 h; response scale: percent change from vehicle, -100% = no light. Potency, µM (top dose mostly 57.5 µM), without a hit: at the highest dose activity change, positive = activation, most hits filed as activators. actives 0.24% (n = 48,000); also: potency is read from the fitted curve at half-maximal effect; nearly all actives have a fitted effect of over 55% in size
#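 Quantitative HTS used concentration series of up to 57.5 uM final on HEK293 luciferase reporter cells, 24 h at 37 degrees C. Readout was Dual-Glo firefly luminescence.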
# HTT prom inh = inhibits huntingtin promoter activity; actives 0.93% (n = 48,000); HEK293 HTT promoter firefly luciferase reporter, 24 h; AID 1508623; Potency, µM (top dose mostly 57.5 µM), inactives show at the top dose activity change, negative = inhibition, hits mostly inhibitors; also: potency is read from the fitted curve at half-maximal effect; nearly all actives have a fitted effect of over 50% in size
#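 HEK293 Fluc reporter, 2,500 cells/well, 24 h pre-culture; cpds up to 57.5 uM final, 24 h 37 degrees C; Dual-Glo, 10 min RT; normalized vehicle = 0%, zero RLU = -100%.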
# NTMT1 inhibitor = inhibitors of human N-terminal methyltransferase NTMT1; Q9BV86; NTMT1 MTase-Glo SAH luminescence, purified enzyme; Potency, µM (series often up to 114 µM), for inactives: at the highest dose activity change, negative = inhibition, hits mostly inhibitors; actives 2.5% (n = 59,000);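 also: potency is read from the fitted curve at half-maximal effect; plate controls were DMSO vehicle for no effect and no enzyme for full effect; nearly all actives have a fitted effect of over 65% in size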
# Target sequence (Q9BV86 whole entry, looked up): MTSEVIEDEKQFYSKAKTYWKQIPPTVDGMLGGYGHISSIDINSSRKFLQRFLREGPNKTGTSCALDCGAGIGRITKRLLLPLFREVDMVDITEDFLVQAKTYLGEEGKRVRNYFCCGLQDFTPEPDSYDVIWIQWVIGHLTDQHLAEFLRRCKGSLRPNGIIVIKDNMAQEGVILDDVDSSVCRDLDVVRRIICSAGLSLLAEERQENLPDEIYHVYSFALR
# GPR32 ag = GPR32 (DRV1) agonism, beta-arrestin recruitment | O75388 | CHO-K1 GPR32 beta-arrestin PathHunter luminescence, 90 min; zero percent set by DMSO-only wells | activation, % at 76.9 µM | actives 2.5% (n = 48,000);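 active = activation of at least 60% and not above a set upper limit, about 1 call in 100 departs from these limits; inconclusive = activation of 40% to 60%, or above that upper limit; inactive = activation under 40%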; also: 0% is about no effect
# Target sequence (O75388 whole entry, looked up): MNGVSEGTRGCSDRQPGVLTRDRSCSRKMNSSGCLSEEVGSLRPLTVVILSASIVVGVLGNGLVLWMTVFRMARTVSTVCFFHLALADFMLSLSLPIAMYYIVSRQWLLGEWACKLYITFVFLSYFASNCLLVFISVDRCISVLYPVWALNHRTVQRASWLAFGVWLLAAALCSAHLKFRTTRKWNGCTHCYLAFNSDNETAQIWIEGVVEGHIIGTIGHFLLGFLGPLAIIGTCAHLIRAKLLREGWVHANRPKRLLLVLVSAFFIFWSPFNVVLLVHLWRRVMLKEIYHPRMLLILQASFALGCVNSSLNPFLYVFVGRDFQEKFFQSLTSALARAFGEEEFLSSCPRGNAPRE
#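 Beta-arrestin recruitment read-out: luminescence from complemented beta-Gal in CHO-K1 GPR32 PathHunter cells, measured 1 h after detection reagent at ambient temperature following 90 min compound exposure at 37 °C; DMSO served as basal (EC0) control.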
# Active calls of the source: *; ? = inconclusive; . = no result given; ! = not active in a repeat; [ ] = remark or other dose. Compounds with a hit are over-represented: about 4.6% of the library has one in this group of screens. Unless noted, calls follow the shape of the dose curve; as a rule, active = well fitted curve in the direction sought with a large enough effect; inconclusive = small, poorly fitted or top-dose-only effect, or another doubt; inactive = no such curve, though single readings can be large; an effect the other way counts as inactive or inconclusive.
SMILES,HTT-AS act,HTT prom inh,NTMT1 inhibitor,GPR32 ag
Cc1ccccc1-c1nc(CS(=O)(=O)CC(=O)NCc2cccc(Cl)c2)c(C)o1,-13%,-3%,89µM*,12
CCOC(=O)C(CCc1ccccc1)NC1CSC(c2cccs2)CN(CC(=O)O)C1=O (stereo not given),.,.,-3%[57.5 µM],.
COc1ccccc1NC(=O)c1cc2cc3ccc(OC)c(Cl)c3nc2s1,-4%,8%,40µM*,-2
CCN(CC)CCCCNc1nc2cc(Cl)c(Cl)cc2nc1-c1ccc(-c2cccs2)s1,-24%,?,20µM*!,.
c1cncc(-c2ccc(CNc3nc(-n4ccnc4)nc4ccccc34)cc2)c1,.,.,1%,.
Cc1ccc(C)c(NC(=O)Cn2cc(C(=O)c3ccco3)c3ccccc32)c1,-27%,-58%,-22%,3
CC(=O)c1ccc(N2CCN(C(=O)CS(=O)(=O)c3cccc4nsnc34)CC2)cc1,-23%,-21%,-19%,88*
CNC(=O)c1ccc(NC(=O)c2nsc3ccccc23)cc1,-60%,?,40µM*,-7
O=C(c1ccccc1Cl)N1CCC(c2nc3ccccc3s2)CC1,-21%,?,9%,78*
O=C1CCCC2=C1C(c1cccnc1Cl)N=C(Nc1nc3ccccc3o1)N2 (stereo not given),.,.,7%,.
Cc1cc(OCC(=O)N2CCC(c3nc4ccccc4s3)CC2)ccc1Cl,-28%,?,7%,78*
CC(C)Cn1cc(NC(=O)Nc2cccc(C(F)(F)F)c2)c2ccccc2c1=O,-31%,?,9%,-15
Cc1nnc(-c2cnn(C)c2N)n1CCc1cccs1,.,.,18%[57.5 µM],.
Cc1cc(-c2nnc3n2CCCCC3)c(C)n1-c1ccncc1,.,.,4%[57.5 µM],.
Cc1cccc(CNC(=O)CN2C(=O)CCn3nc(-c4cn(C)c5ccccc45)cc32)c1,-24%,-16%,-21%,107*
NC(=O)C1CCN(c2nc(-c3ccc(F)cc3)cs2)CC1,.,.,79µM*,.
Cc1ccc(CN2C(=O)C(O)(c3c(C)[nH]c4ccccc34)c3ccccc32)cc1 (stereo not given),-20%,-15%,?,70*
C[C@H]1[C@H](O)O[C@@H]2O[C@@]3(C)CC[C@H]4[C@H](C)CC[C@@H]1[C@@]24OO3,.,.,-18%[57.5 µM],.
NS(=O)(=O)c1ccc(NC(=O)c2ccc3c(c2)CCN3S(=O)(=O)c2ccccc2)cc1,-30%,-23%,3%,33
O=C(COc1ccc(Cl)cc1)NCCc1csc(-c2cccc(F)c2)n1,-29%,?,15%,77*
COc1cccc(-c2cc(F)ccc2C2Cc3nc(N)nc(C)c3C(=O)N2)n1 (stereo not given),.,.,3%[57.5 µM],.
COC1/C=C/C(C)(O)C(SCC(N)C(=O)O)CC(=O)OC(C)C(C)CC/C=C/1C (stereo not given),.,.,-2%[29.8 µM],.
CCOc1ccc(CCNC(C)=O)cc1OCC,.,.,50µM*,.
Cc1ccc(OCCSc2nc3ccccc3n2CC(=O)N2CCCCC2)cc1C,-30%,-15%,18%,3
Cc1cc(C)c(NC(=O)Nc2ccc3snnc3c2)c(C)c1,-34%,?,-1%,63*
SMILES,HTT-AS act,HTT prom inh,NTMT1 inhibitor,GPR32 ag
O=C1CCCC2=C1C(c1[nH]ncc1Cl)NC(=NCc1ccccn1)N2 (stereo not given),.,.,11%,.
CCOc1ccc(CCNC(=O)c2ccccc2)cc1OCC,.,.,4%,.
CCOc1cccc(-c2nc3ccccc3c(=O)o2)c1,12%,13%,4%,80*
CC(C)c1ccc(C2NC(=O)c3c(sc4c3CCN(C)C4)N2)cc1 (stereo not given),6%,-5%,4%,-17
C=CC(=O)Nc1cc(N2CCN(CC)CC2)ccc1Nc1cc(N(C)C(=O)Nc2c(Cl)c(OC)cc(OC)c2Cl)ncn1,.,.,-3%,.
COc1ccc(CCNC(=O)c2nc(SCc3ccccc3F)ncc2Cl)cc1OC,-48%,18µM*,3%,-32
Cc1cc(NC(=O)NCCN2CCC(O)(Cc3ccccc3)CC2)c2ccccc2n1,.,.,0%[57.5 µM],.
O=C(CSc1cn(CCNC(=O)c2c(F)cccc2F)c2ccccc12)Nc1ccc(F)cc1,-20%,-27%,2%,-4
COc1cccc(CNc2ccc(S(=O)(=O)Nc3ncccn3)cc2)c1O,.,.,10%,.
CCc1ccc(NC(=O)c2sc3nc(C)c(Cl)c(C)c3c2NC(=O)c2ccccc2OC)cc1,-1%,1%,3%,-1
CC/C(=C(\c1ccccc1)c1ccc(OCCN(C)C)cc1)c1ccccc1,-29%,-16%,?,-31
C[C@](N)(Cc1ccc(O)cc1)C(=O)O,-4%[6 µM],-8%[6.01 µM],10%[6.45 µM],-2
Cc1ccccc1-c1noc(-c2ccc(N3CCCC3)c([N+](=O)[O-])c2)n1,-77%,10µM*,2%,24
NS(=O)(=O)Oc1ccc2c3c(c(=O)oc2c1)CCCCC3,.,.,28µM*,.
N#CC1=C(Nc2nc3ccccc3o2)OC2=C(C(=O)CCC2)C1c1[nH]ncc1Cl (stereo not given),.,.,-1%,.
COc1ccc(CNC(=O)Cn2c(=O)oc3cc(S(=O)(=O)N4CCC(C)CC4)ccc32)cc1,-2%,?,6%,4
COc1ccc(-c2cc(C(F)(F)F)nc(S(C)(=O)=O)n2)cc1,-94%,?,1%,109*
CC(C)(C)c1[nH]cnc1/C=c1\[nH]c(=O)/c(=C/c2ccccc2)[nH]c1=O,.,.,22%,.
CCOc1ccccc1N1CC(c2nc3ccccc3n2CCOc2ccc(C(C)(C)C)cc2)CC1=O (stereo not given),-16%,-5%,4%,73*
COc1cc(O)c(C(CC(=O)N2CC(C)CC(C)C2)c2ccc(C)cc2)c(OC)c1 (stereo not given),.,.,9%,.
COc1cc(C2Oc3c(OC)cc(/C=C/C(=O)OC[C@H]4O[C@@H](OC(C)(C)C(=O)O)[C@H](O)[C@@H](O)[C@@H]4O)cc3C2CO)ccc1O (stereo not given in full),.,.,-15%[12.6 µM],.
Cc1c(-c2cnccn2)ssc1=S,.,.,3.2µM*,.
FC(F)(F)c1ccccc1-c1nc(NCc2ccc3c(c2)OCO3)c2ccccc2n1,.,.,4%,.
COc1cc2c(NC3CCN(C4CCCCC4)CC3)nc(N3CCCN(C(C)C)CC3)nc2cc1OCCCN1CCCCC1,.,.,20µM*,.
COc1ccc(OC)c(NS(=O)(=O)c2ccc3[nH]c4c(c3c2)CCCCC4)c1,-32%,?,?,2
CCc1ccc(NC(=O)c2ccc(F)c(S(=O)(=O)N3CCC(C)CC3)c2)cc1,-36%,4.5µM*,-2%,-11
COc1ccccc1C(=O)N(Cc1nc(-c2cccc(C)c2)no1)C(C)C,-23%,-27%,-26%,87*
CCOC(=O)c1c(NC(=O)c2ccc(S(=O)(=O)N(CC(C)C)CC(C)C)cc2)sc2c1CCN(CC)C2,-22%,?,89µM*,33
COc1ccc(CC2C(=O)Nc3ccc(Br)cc32)cc1OC (stereo not given),-18%,-13%,-3%,-18
